For this test, the target named is Peroxisome proliferator-activated receptor gamma (Homo sapiens) (UniProt P37231). As to the kind of experiment: partial agonism at human PPARgamma receptor – cell-based, luciferase reporter, luminescence, primary screen (AID 504452).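 Further: Cos-1 cells carrying PPARgamma and a response element luciferase reporter.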 Particulars: cell-based PPARg luciferase reporter, at 5 µM, stronger effect = higher value; activation (% of full agonist control): measured here: relative to full agonist control.

Calls of active or inactive are those of the source. No stated cut-off is given here; in the data, active means activation above about 85%; inactive means the rest.

Chain of Peroxisome proliferator-activated receptor gamma (Homo sapiens) (P37231 whole entry, looked up): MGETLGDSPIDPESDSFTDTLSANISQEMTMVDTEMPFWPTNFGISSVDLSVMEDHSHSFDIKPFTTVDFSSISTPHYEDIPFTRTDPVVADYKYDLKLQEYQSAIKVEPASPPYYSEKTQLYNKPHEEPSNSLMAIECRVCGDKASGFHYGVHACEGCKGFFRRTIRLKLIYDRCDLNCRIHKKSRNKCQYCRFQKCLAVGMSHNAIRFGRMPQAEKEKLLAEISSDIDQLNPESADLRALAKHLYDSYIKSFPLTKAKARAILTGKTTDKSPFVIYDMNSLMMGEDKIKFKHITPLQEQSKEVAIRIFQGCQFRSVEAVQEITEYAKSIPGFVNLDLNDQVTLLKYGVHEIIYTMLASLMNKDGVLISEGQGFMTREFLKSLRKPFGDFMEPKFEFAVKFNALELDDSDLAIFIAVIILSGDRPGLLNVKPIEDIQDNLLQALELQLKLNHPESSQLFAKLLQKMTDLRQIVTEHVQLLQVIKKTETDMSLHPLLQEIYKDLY

For `O=C(NC(Cc1ccccc1)C(=O)O)/C(=C/c1ccc(Cl)cc1)NC(=O)c1ccco1` (stereo unspecified), the activation (% of full agonist control) turned out to be 24.4% and the activation (% of partial agonist control) was 54% (inactive).
The corresponding values for `O=C(O)CC(NC(=O)C(c1ccccc1)c1ccccc1)c1ccc(F)cc1` (stereo unspecified) are 27.7% and 61.3% (inactive).
The matching figures for `Cc1ccc2[nH]c(=O)c(CN(Cc3cccs3)Cc3nnnn3CC3CCCO3)cc2c1` (stereo unspecified): 44.1% and 97.6% (active).
The corresponding values for `Cc1cccn2c(=O)c(/C=C(\C#N)C(=O)NC3CCS(=O)(=O)C3)c(Oc3ccc(F)cc3)nc12` (stereo unspecified) are 34.6% and 76.7% (inactive).
Regarding `Cc1ccc(CN2C(=O)N/C(=C\c3cccn3-c3cccc(C(=O)O)c3)C2=O)cc1`, the activation (% of full agonist control) came to 36.9% and the activation (% of partial agonist control) was 81.8% (inactive).
The corresponding values for `COc1ccccc1-n1cc(C(=O)c2cc(Cl)ccc2O)cc(C#N)c1=O` are 44.9% and 99.4% (active).
Regarding `COc1cccc(NC(=O)c2ccc3c(c2)N(CC(=O)N2CCOCC2)C(=O)C(C)(C)O3)c1`, the activation (% of full agonist control) was 32.5% and the activation (% of partial agonist control) is 71.9% (inactive).
The matching figures for `N#C/C(=C\c1ccc(OCCN2CCOCC2)cc1)C(=O)Nc1ccc(S(N)(=O)=O)cc1`: 36.8% and 81.4% (inactive).
The matching figures for `O=C(CN1CCOC1=O)N1CCCC(N2CCN(c3cccc(C(F)(F)F)c3)CC2)C1` (stereo unspecified): 26.5% and 58.8% (inactive).
As for `O=c1[nH]c2cc3c(cc2cc1CN(Cc1ccccc1)Cc1nnnn1Cc1ccco1)OCCO3`, the activation (% of full agonist control) was found to be 35.1% and the activation (% of partial agonist control) was 77.6% (inactive).
The corresponding values for `COc1ccc(CN(Cc2ccccn2)C(=O)CN2C(=O)C(C)Oc3ccccc32)cc1` (stereo unspecified) are 38.6% and 85.4% (active).
The corresponding values for `Cc1ccc2nc(N3C(=O)C(O)=C(C(=O)c4ccco4)C3c3ccc(C)o3)sc2c1` (stereo unspecified) are 56.8% and 126% (active).
The matching figures for `CCOc1cccc(/C(O)=C2/C(=O)C(=O)N(CCN3CCOCC3)C2c2ccncc2)c1` (stereo unspecified): 41.3% and 91.4% (active).
On to `CCOc1cccc(/C(O)=C2/C(=O)C(=O)N(Cc3cccnc3)C2c2ccco2)c1` (stereo unspecified), for which the activation (% of full agonist control) amounted to 30.8% and the activation (% of partial agonist control) is 68.2% (inactive).
The corresponding values for `O=C(Nc1ccccc1F)C(=O)c1cn(CC(=O)N2CCCCC2)c2ccccc12` are 34.4% and 76.1% (inactive).
The matching figures for `O=C(Cc1cccc(C(F)(F)F)c1)Nc1cc(S(=O)(=O)N2CCOCC2)ccc1N1CCCC1`: 31.4% and 69.5% (inactive).
As to `CCOC(=O)/C=c1\s/c(=C\c2ccc3cc(OC)ccc3c2)c(=O)n1CC(=O)NCC1CCCO1` (stereo unspecified), the activation (% of full agonist control) turned out to be 28.6% and the activation (% of partial agonist control) was 63.3% (inactive).
The matching figures for `CCOc1ccc(CN2CCN(Cc3cccc4nonc34)CC2CCO)cc1` (stereo unspecified): 44.9% and 99.4% (active).
For `Cc1cc(C)c2nc(N3C(=O)C(O)=C(C(=O)c4ccco4)C3c3ccco3)sc2c1` (stereo unspecified), the activation (% of full agonist control) was found to be 32.9% and the activation (% of partial agonist control) was 72.7% (inactive).
Consider `O=C(COc1cc(F)ccc1[N+](=O)[O-])N1N=C(c2cccs2)CC1c1ccco1` (stereo unspecified), for which the activation (% of full agonist control) is 35.6% and the activation (% of partial agonist control) is 78.9% (inactive).
The matching figures for `COc1ccc(-c2cc(C(=O)NC(C)c3ccccn3)c3ccccc3n2)cc1OC` (stereo unspecified): 40.7% and 90.2% (active).
The matching figures for `Cc1ccc2nc(N3C(=O)C(O)=C(C(=O)c4ccc(C)o4)C3c3ccc(O)cc3)sc2c1` (stereo unspecified): 37% and 81.9% (inactive).
The corresponding values for `CC(Oc1ccc(F)cc1)C(=O)Nc1cc(S(=O)(=O)N2CCOCC2)ccc1N1CCCC1` (stereo unspecified) are 33.9% and 75.1% (inactive).
In the case of `CCOc1ccc(C2c3[nH]c4ccccc4c3CCN2Cc2cccn2-c2ncccn2)cc1` (stereo unspecified), the activation (% of full agonist control) came to 39.5% and the activation (% of partial agonist control) was 87.5% (active).
The corresponding values for `COc1ccc(C)c2sc(N(CCCN(C)C)C(=O)CS(=O)(=O)c3ccc(F)cc3)nc12` are 31.2% and 69.1% (inactive).
On to `O=C(CNC(=O)c1nc[nH]c1C(=O)N1CCc2ccccc2C1)OCc1ccccc1`, for which the activation (% of full agonist control) came out at 40.3% and the activation (% of partial agonist control) was 89.3% (active).
The corresponding values for `CCN(C(=O)CSc1nnc(-c2ccc(F)cc2)c2ccccc12)C1CCS(=O)(=O)C1` (stereo unspecified) are 34.5% and 76.4% (inactive).
The corresponding values for `O=C1C2CCCN2c2ccc(S(=O)(=O)N3CCOCC3)cc2N1Cc1cccc(C(F)(F)F)c1` (stereo unspecified) are 32.4% and 71.8% (inactive).
The matching figures for `Cc1ccccc1NC(=O)CC1C(=O)Nc2ccccc2N1CC(=O)N(C)C1CCS(=O)(=O)C1` (stereo unspecified): 47% and 104% (active).
Take `O=c1c([N+](=O)[O-])c(NCCN2CCCCCC2)c2ccccc2n1-c1ccccc1`: the activation (% of full agonist control) amounted to 15.8% and the activation (% of partial agonist control) was 34.9% (inactive).
The matching figures for `COc1cc(C2/C(=C(/O)c3ccc(F)cc3)C(=O)C(=O)N2CCCC(=O)O)ccc1O` (stereo unspecified): 37% and 82% (inactive).
The corresponding values for `O=C(N[C@@H]1CCC(=O)N(CC[C@H](Oc2ccccc2)c2ccccc2)CC1)OCc1ccccc1` are 28.1% and 62.1% (inactive).
The matching figures for `O=C(c1cc2n(n1)C(C(F)(F)F)CC(c1ccco1)N2)N1CCc2ccccc2C1` (stereo unspecified): 37.2% and 82.3% (inactive).
